Molecules are shown by their SMILES. Results filed as inconclusive are left out. More than one record can exist for a structure, and the calls need not agree. Active and inactive are the calls of the source. Unless noted, calls come from the whole dose curve.

Assay [1] can be described thus: Nuclear factor erythroid 2-related factor 2/antioxidant responsive element (Nrf2/ARE) small molecule agonists: luciferase reporter gene qHTS assay in human keratinocytes (AID 1919969; note: nearly all actives have a fitted effect of over 35% in size; note: potency is the fitted concentration of half-maximal effect). (In general: A reporter such as luciferase makes a cellular process visible.)
Assay [2] concerns the target KiSS-1 receptor (Homo sapiens) (UniProt Q969F8). Description: Human kisspeptin (KISS1R) small molecule agonists, calcium flux assay in KISS1R-HEK293 cells (AID 1920064; active = well fitted activation curve with a large enough effect in the repeat runs). The gist of the method:
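Cell line: HEK293, stable human KISS1R. Dye loading 1 h at 37 C after 18 h culture. Read: kinetic fluorescence, 480/540 nm, 3 min at 1 s intervals.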
Background: A change in cytosolic calcium serves as a functional read-out for many receptors and channels.

Assay [3] can be described thus: G protein-coupled receptor (GPCR) small molecule agonists, calcium flux assay: HEK293 wild type cell line counter screen (AID 1920065). The gist of the method:
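Tox21 10K compounds, 15 concentrations each in triplicate, pin-transferred in DMSO onto dye-loaded cells; kinetic read at 480/540 nm for 3 min, 1 s intervals.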

Assay [4] can be described thus: p53 small molecule agonists, cell-based qHTS assay with human liver microsomes (AID 1963577). The gist of the method:
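Cells carrying a p53-responsive bla reporter were rested 5 h (37 C, 5% CO2) before compound transfer. Human liver microsomes plus NADPH, 0.5 mg/mL final apiece, supplied metabolism during the 16 h 37 C exposure.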
A general note: In qHTS, concentration-response curves come from the screen itself.

Assay [5] can be described thus: p53 small molecule agonists, cell-based qHTS assay with rat liver microsomes (AID 1963578). The gist of the method:
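Fluorescence from a beta-lactamase reporter under a p53 response element was measured after cells had been incubated 16 h at 37 C with test compound and rat liver microsomes plus NADPH (0.5 mg/mL final each).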

Assay [6] can be described thus: p53 small molecule agonists, cell-based qHTS assay with rat liver microsomes: qHTS cell viability counter screen (AID 1963580). Note: nearly all actives have a fitted effect of over 45% in size. The gist of the method:
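After the beta-lactamase ratio was read, CellTiter-Glo was added to the same wells and luminescence measured at 30 min; cells had been treated 16 h at 37 C with compounds, rat liver microsomes and NADPH (0.5 mg/mL final each).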

The nature of assay [7]: p53 small molecule agonists, cell-based qHTS assay: qHTS cell viability counter screen (AID 1963581). Note: nearly all actives have a fitted effect of over 45% in size. The gist of the method:
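ATP content measured by luminescence in HCT-116 p53RE-bla cells treated 16 h at 37 C, same wells as the reporter screen.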

Assay [8] can be described thus: p53 small molecule agonists, cell-based qHTS assay (AID 1963582; active = well fitted activation curve with a large enough effect in the signal ratio in the repeat runs, not every such curve was filed as active; the % refers to the signal ratio). The gist of the method:
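16 h compound exposure (37 C) of p53 response element–bla cells, preceded by 5 h recovery at 37 C/5% CO2; read-out via LiveBLAzer B/G FRET substrate, 2 h RT, fluorescence intensity.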

Assay [9] concerns the target 5-hydroxytryptamine receptor 2A (Homo sapiens) (UniProt P28223). Description: 5-hydroxytryptamine receptor 2A (HTR2A) small molecule antagonists, cell-based qHTS assay (AID 1963586). Note: nearly all actives have a fitted effect of over 45% in size. Note: potency is the fitted concentration of half-maximal effect. The gist of the method:
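CHO cells stably expressing human HTR2A were plated for 18 h at 37 C, then loaded with calcium dye for 1 h. Compounds were preincubated 5 min at room temperature before DOI (4 nM solution) was added. Kinetic fluorescence was read for 3 min.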

Assay [10] shares this target. Description: 5-hydroxytryptamine receptor 2A (HTR2A) small molecule agonists, cell-based qHTS assay (AID 1963587). Note: nearly all actives have a fitted effect of over 30% in size. Note: potency is the fitted concentration of half-maximal effect. The gist of the method: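 CHO cells stably expressing human HTR2A, plated 18 h, loaded with calcium dye 1 h at 37 C. Agonist mode: compounds added and intracellular calcium fluorescence recorded kinetically for 2 min at 1 sec intervals.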
Assay [11] addresses Muscarinic acetylcholine receptor M1 (Homo sapiens) (UniProt P11229). Kind of assay: Cholinergic receptor muscarinic 1 (CHRM1) small molecule antagonists, cell-based qHTS assay (AID 1963588). Note: nearly all actives have a fitted effect of over 40% in size. The gist of the method: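 Compounds were tested at 15 concentrations in three independent runs. Dye-loaded CHRM1-CHO cells were exposed 5 min at room temperature before stimulation by acetylcholine added at 50nM. Intracellular calcium was read kinetically on FDSS for 3 min.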

The target is the same in assay [12]. Kind of assay: Cholinergic receptor muscarinic 1 (CHRM1) small molecule agonists, cell-based qHTS assay (AID 1963589). Note: nearly all actives have a fitted effect of over 35% in size. The gist of the method:
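Homogeneous fluorescence calcium flux, agonist mode. Human M1-expressing CHO cells; compound dosed at 15 concentrations, three independent runs; signal sampled every 1 sec.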

The nature of assay [13]: cAMP Responsive Elements (CRE) small molecule antagonists, cell-based qHTS assay (AID 1963591; active = well fitted inhibition curve with a large enough effect in the signal ratio in the repeat runs, not every such curve was filed as active; the % refers to the signal ratio; note: potency is the fitted concentration of half-maximal effect). The gist of the method: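 First, CRE-bla HEK293T cells settled 18 h at 37 C. Next, compound and 0.25 uM final NKH477 were applied for 3 h. Last, LiveBLAzer B/G substrate was loaded for 2 h at room temperature.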
Assay [14] concerns the target Beta-2 adrenergic receptor (Homo sapiens) (UniProt P07550). Kind of assay: Adrenergic beta2 receptor (ADRB2) small molecule antagonists, cell-based qHTS assay (AID 1963592). Note: nearly all actives have a fitted effect of over 50% in size. Note: potency is the fitted concentration of half-maximal effect. The gist of the method:
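Assay format: CHO-ADRB2 cells, 18-20hr seeding at 37C/5% CO2, then compound plus 1nM isoproterenol agonist mix for 0.5hr RT. Homogeneous time-resolved fluorescence cAMP detection after 1hr, expressed as 665/615 nm ratio.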

In assay [15] the target is D(2) dopamine receptor (Homo sapiens) (UniProt P14416). Kind of assay: Dopamine D2 receptor (DRD2) small molecule agonists, cell-based qHTS assay (AID 1963594). Note: nearly all actives have a fitted effect of over 35% in size. The gist of the method: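 HEK293 cells stably expressing human DRD2, pre-treated with PDE inhibitor Ro20-1724 (0.1 mM final) and compound 10 min at room temperature, then stimulated with NKH477 (200nM […]) for 30 min. cAMP read by HTRF (665/620 nm).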
Chain of D(2) dopamine receptor (Homo sapiens) (P14416 whole entry, looked up): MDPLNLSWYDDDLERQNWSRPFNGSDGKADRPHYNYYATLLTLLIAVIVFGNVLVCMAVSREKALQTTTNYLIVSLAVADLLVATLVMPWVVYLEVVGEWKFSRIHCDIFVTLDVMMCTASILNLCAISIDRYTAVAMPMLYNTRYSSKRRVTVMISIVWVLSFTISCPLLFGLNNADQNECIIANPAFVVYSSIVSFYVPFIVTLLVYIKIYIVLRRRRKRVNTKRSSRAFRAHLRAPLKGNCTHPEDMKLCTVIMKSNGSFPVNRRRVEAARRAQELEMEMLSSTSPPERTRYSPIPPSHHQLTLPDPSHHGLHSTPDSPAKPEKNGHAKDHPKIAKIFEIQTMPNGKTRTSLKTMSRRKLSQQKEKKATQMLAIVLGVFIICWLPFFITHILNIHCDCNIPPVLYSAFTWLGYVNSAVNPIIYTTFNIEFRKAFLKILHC

The target is the same in assay [16]. Description: Dopamine D2 receptor (DRD2) small molecule antagonists, cell-based qHTS assay (AID 1963595; active = well fitted inhibition curve with a large enough effect in the signal ratio in the repeat runs, with a control signal flat; the % refers to the signal ratio; note: potency is the fitted concentration of half-maximal effect). The gist of the method:
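Antagonist mode in DRD2-HEK293 cells: after compound addition with 0.1 mM Ro20-1724, cells received quinpirole (12 nM) and NKH477 (200 nM) for 30 min at room temperature; HTRF cAMP read after 1 h detection.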

A short description of assay [17]: p53 small molecule agonists, cell-based qHTS assay with human liver microsomes: qHTS cell viability counter screen (AID 1963579). Note: nearly all actives have a fitted effect of over 45% in size. Note: potency is the fitted concentration of half-maximal effect. The gist of the method: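 Seed p53RE-bla cells at 4,000 per well; incubate 5 h at 37 C; add compound, human liver microsomes and NADPH; incubate 16 h at 37 C; add CellTiter-Glo; after 30 min at room temperature, read luminescence.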

Assay [18] can be described thus: cAMP Responsive Elements (CRE) small molecule agonists, cell-based qHTS assay (AID 1963590). The gist of the method: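 HEK 293T cells stably bearing CRE-bla were plated at 2,000 cells per well and rested 18 h. Compounds, positive controls or DMSO were added for 3 h at 37 C. LiveBLAzer B/G substrate was then loaded for 2 h at room temperature.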
The target of assay [19] is Gonadotropin-releasing hormone receptor (Homo sapiens) (UniProt P30968). Description: Human gonadotropin-releasing hormone receptor (GnRHR) small molecule agonists, calcium flux assay in GnRHR-HEK293 cells (AID 1920063). Note: nearly all actives have a fitted effect of over 35% in size. Note: potency is the fitted concentration of half-maximal effect. The gist of the method:
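Compounds dissolved in DMSO are pin-transferred onto dye-loaded GnRHR-HEK293 cells, which were seeded 18 h before at 37 C/5% CO2. Calcium signal is read as fluorescence intensity at 1 s intervals for 3 min.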

The target of assay [20] is Beta-2 adrenergic receptor (Homo sapiens) (UniProt P07550). Kind of assay: Adrenergic beta2 receptor (ADRB2) small molecule agonists, cell-based qHTS assay (AID 1963593).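 Note: CHO cells stably overexpressing human ADRB2.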 The gist of the method:
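CHO cells stably over-expressing ADRB2 were plated overnight at 37C, then dosed with compounds plus a stimulation mix containing 100uM IBMX and 25uM Ro-20-1724 for 0.5hr at room temperature. cAMP was measured by HTRF competition, 1hr.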

Chain of Gonadotropin-releasing hormone receptor (Homo sapiens) (P30968 whole entry, looked up): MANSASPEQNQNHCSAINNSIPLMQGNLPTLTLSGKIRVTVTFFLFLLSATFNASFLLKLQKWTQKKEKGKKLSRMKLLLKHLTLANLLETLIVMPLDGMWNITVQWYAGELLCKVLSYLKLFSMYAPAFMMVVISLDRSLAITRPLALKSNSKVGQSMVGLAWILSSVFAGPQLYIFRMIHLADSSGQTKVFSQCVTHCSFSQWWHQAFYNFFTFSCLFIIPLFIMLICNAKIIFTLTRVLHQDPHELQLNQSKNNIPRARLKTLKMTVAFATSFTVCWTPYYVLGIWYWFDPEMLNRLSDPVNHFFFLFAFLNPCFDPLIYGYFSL
Chain of 5-hydroxytryptamine receptor 2A (Homo sapiens) (P28223 whole entry, looked up): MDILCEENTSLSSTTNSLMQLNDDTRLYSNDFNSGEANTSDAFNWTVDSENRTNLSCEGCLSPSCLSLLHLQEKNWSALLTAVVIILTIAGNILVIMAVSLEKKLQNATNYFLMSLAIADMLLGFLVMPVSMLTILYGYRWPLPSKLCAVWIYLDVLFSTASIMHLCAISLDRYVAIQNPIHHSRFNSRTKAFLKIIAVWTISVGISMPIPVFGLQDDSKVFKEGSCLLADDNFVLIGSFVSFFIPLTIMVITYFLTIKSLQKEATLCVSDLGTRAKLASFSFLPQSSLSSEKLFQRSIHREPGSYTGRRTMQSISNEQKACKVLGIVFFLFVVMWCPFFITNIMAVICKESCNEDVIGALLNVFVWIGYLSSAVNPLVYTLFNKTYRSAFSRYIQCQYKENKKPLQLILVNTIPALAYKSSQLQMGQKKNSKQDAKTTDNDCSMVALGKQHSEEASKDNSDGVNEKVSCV
Chain of Muscarinic acetylcholine receptor M1 (Homo sapiens) (P11229 whole entry, looked up): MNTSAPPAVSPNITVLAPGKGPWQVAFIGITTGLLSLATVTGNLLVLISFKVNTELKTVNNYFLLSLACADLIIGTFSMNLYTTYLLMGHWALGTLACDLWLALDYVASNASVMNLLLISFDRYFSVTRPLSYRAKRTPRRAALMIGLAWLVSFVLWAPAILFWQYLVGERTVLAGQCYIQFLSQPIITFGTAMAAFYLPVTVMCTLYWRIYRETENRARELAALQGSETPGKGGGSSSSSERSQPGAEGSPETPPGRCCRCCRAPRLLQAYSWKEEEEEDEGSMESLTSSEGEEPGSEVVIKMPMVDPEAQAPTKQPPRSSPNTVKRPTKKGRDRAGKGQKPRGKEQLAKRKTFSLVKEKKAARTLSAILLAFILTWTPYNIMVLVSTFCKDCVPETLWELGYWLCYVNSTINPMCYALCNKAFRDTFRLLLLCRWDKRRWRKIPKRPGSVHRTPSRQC
Chain of Beta-2 adrenergic receptor (Homo sapiens) (P07550 whole entry, looked up): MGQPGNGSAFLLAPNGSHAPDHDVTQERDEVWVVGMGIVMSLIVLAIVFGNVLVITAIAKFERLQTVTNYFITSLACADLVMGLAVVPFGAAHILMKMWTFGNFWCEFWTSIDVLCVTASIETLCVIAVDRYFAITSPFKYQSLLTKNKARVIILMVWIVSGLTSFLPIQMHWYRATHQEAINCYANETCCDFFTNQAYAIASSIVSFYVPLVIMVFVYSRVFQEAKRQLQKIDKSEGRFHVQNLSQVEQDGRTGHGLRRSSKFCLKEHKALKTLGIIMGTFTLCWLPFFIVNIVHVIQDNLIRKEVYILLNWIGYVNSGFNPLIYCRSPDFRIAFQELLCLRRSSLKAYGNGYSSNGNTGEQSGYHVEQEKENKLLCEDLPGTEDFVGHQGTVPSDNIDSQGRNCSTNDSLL
Chain of KiSS-1 receptor (Homo sapiens) (Q969F8 whole entry, looked up): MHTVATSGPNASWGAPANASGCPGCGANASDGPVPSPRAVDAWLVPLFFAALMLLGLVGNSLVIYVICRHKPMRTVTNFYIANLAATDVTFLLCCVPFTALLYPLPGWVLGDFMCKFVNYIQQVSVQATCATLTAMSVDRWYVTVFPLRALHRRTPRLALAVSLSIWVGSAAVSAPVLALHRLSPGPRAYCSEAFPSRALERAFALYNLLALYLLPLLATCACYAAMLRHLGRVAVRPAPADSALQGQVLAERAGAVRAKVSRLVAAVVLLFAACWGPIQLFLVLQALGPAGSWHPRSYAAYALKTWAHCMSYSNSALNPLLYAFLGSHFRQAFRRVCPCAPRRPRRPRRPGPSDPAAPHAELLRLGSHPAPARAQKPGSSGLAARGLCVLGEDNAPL

Regarding `CNCCCCOc1ccccc1Cc1ccccc1`, the Potency result in assay [1], in assay [2], in [3], in assay [4], in assay [5] and in [6] was “inactive” throughout. In addition, the Potency result in assay [7], in assay [8], in [11], in [12], in assay [13] and in assay [15] was “inactive” in each case. The Potency entry in assay [16] is “inactive”. The Potency is 0.115 µM (active) in assay [9], 10.7 µM (active) in [10] and 8.41 µM (active) in [14].
In the case of `CCCCCCOC(=O)NC(=N)c1ccc(NCc2nc3cc(C(=O)N(CCC(=O)OCC)c4ccccn4)ccc3n2C)cc1`, the Potency result in assay [1], in assay [2], in [3], in [4], in assay [5] and in assay [17] was “inactive” each time. For the same molecule, the Potency entry in assay [6], in assay [10], in assay [11], in assay [12], in [14] and in [15] was “inactive” throughout. Moreover, in [16], the Potency entry is “inactive”.
In the case of `CC1(O)CSC(C)(O)CS1` (stereo unspecified), the Potency in [1] is 30.6 µM (active). For the same molecule, the Potency entry in assay [2], in [3], in assay [4], in [5], in assay [17] and in assay [6] was “inactive” each time. Also, the Potency result in assay [7], in [9], in assay [10], in assay [11], in assay [12] and in [18] was “inactive” throughout. For the same molecule, the Potency result in assay [13], in assay [14], in assay [15] and in assay [16] was “inactive” throughout.
On to `CC(C)=CCOc1ccc(/C=C/C(=O)c2ccc(OCC=C(C)C)cc2OCC(=O)O)cc1`, for which the Potency in assay [1] was 26.6 µM (active). For the same molecule, the Potency result in assay [19], in assay [3], in assay [17], in assay [6], in [10] and in assay [12] was “inactive” throughout. In addition, the Potency entry in assay [14], in assay [20], in assay [15] and in assay [16] was “inactive” throughout.
As to `CCN(CC)CCOc1ccc2c(c1)C(=O)c1cc(OCCN(CC)CC)ccc1-2`, the Potency in [1] is 33.5 µM (active); in [13], 29.8 µM (active). The Potency result in [19], in assay [3], in assay [17], in assay [6], in assay [7] and in [9] was “inactive” throughout. For the same molecule, the Potency entry in [10], in assay [12] and in [18] was “inactive” throughout.
In the case of `CC(CN(C)C)CN1c2ccccc2CCc2ccccc21` (stereo unspecified), the Potency entry in [1], in assay [2], in [3], in [4], in assay [5] and in assay [17] was “inactive” throughout. Besides, the Potency result in assay [10], in [11], in assay [12] and in [15] was “inactive” throughout. Moreover, the Potency in assay [16] was 23.7 µM (active).
Take `CCCCCCOC(=O)c1ccc(O)cc1`: the Potency in assay [1] was 19.4 µM (active) and inactive. Moreover, the Potency entry in assay [2], in assay [3], in assay [4], in [5], in [17] and in assay [6] was “inactive” throughout. In addition, the Potency result in [7], in assay [8], in [10], in assay [11], in assay [12] and in assay [14] was “inactive” in each case. In addition, the Potency entry in [20] and in assay [15] was “inactive” each time.
In the case of `O[C@@H](c1cc(C(F)(F)F)nc2c(C(F)(F)F)cccc12)[C@H]1CCCCN1`, the Potency result in assay [1], in [3], in assay [5], in [17], in [15] and in assay [16] was “inactive” throughout. Further, the Potency was 16.9 µM (active) in [19], 3.65 µM (active) in [9] and 10.7 µM (active) in assay [10].
With `CC(C)c1ccc2c(c1)CC[C@H]1[C@](C)(CN)CCC[C@]21C`, the Potency entry in assay [1], in [3], in assay [4], in assay [5], in assay [8] and in [11] was “inactive” throughout. The Potency result in assay [14] and in assay [15] was “inactive” throughout. Moreover, the Potency in assay [19] is 11 µM (active); in assay [17], 40.8 µM (active); in assay [9], 29.8 µM (active); in assay [10], 49 µM (active); in assay [16], 68.6 µM (active).
